Screening data (PubChem BioAssay)
Only some compounds are listed: those with a hit (about 31% of all), similar ones and a draw of the others.
CYP2C9 act: CYP2C9 (human) activation; P11712; recombinant CYP2C9, luciferin-H conversion, luminescence; active compounds read high; factor 1 = untreated enzyme, 0 = blocked; activation factor at 5 µM; hit rate 1.4% among 96,000; AID 1024;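 active = activation factor of 2 or more for CYP2C9 at a 5 µM dose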
Target sequence (P11712 whole entry, looked up): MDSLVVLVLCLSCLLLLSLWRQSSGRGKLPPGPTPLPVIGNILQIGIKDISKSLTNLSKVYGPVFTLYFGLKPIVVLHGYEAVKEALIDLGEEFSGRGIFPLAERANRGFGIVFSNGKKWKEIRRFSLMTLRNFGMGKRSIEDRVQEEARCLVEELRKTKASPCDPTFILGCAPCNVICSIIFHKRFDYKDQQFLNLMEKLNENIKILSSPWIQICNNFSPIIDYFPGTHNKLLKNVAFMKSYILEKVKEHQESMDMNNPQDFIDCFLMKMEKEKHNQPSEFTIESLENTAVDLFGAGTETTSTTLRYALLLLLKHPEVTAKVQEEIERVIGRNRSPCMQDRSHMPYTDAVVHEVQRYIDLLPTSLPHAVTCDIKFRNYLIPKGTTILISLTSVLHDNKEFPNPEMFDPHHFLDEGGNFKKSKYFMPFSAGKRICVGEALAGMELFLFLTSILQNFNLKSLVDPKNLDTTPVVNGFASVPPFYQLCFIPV
CYP2C19 inh: inhibitors of human CYP2C19; hit rate 21% among 96,000; CYP2C19 Supersomes, luciferin-H EGE luminescence, 30 min; inhibition, % at 5 µM; P33261;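 active = CYP2C19 inhibition above a set limit at 5 µM in the primary screen, cut at about 50% in these data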
CYP2C9 inhib: blocks human cytochrome P450 2C9 | hit rate 20% among 96,000 | inhibition, % at 5 µM | CYP2C9 Supersomes, luciferin-H conversion, luminescence | AID 777;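 active = blocking of liver enzyme CYP2C9 beyond about 50% at 5 µM, limit read from the data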
CYP2C19 act: activators of human cytochrome P450 2C19. activation factor at 5 µM. 96,000 tested, under 10 active. AID 1025. recombinant CYP2C19, luciferin-H EGE luminescence; active compounds read high; 0 = fully inhibited enzyme, 1 = untreated enzyme;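 active = activation factor of at least 2 at 5 µM in the primary screen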
PLAP activator: activates human placental alkaline phosphatase | P05187 | purified PLAP enzyme, luminescent substrate read-out; active compounds read high | AID 696 | hit rate 1.2% among 96,000 | activation fold at 20 µM; in the data active = activation fold above about 2
Of the large screens only hits and unclear results are named; the others gave an inactive call.

CC(=O)c1ccc(NC(=O)C2CC(=O)N(Cc3ccccc3)C2)cc1 (stereo not drawn)	none
O=c1[nH]ncn2cccc12	none
Clc1ccc(-c2nnc3n2CCCC3)cc1Cl	none
COCCCNC(=O)Nc1ccc(F)cc1F	none
O=C(Cc1ccc(Br)cc1)N1CCN(c2ccccc2)CC1	CYP2C19 inh 99, CYP2C9 inhib 88
COc1ccc(-c2noc(-c3ccccc3C(=O)N3CCOCC3)n2)cc1	none
COc1ccc(S(=O)(=O)NC(CC(=O)NCC2CCCO2)c2ccco2)cc1 (stereo not drawn)	none
O=C(Cn1c(=O)sc2ccccc21)Nc1ccccc1	CYP2C9 inhib 60.1
COc1ccc(CC/C(=N\O)C2(O)CCCCC2)cc1	CYP2C19 inh 58, CYP2C9 inhib 70
Cc1cc(Br)c(S(=O)(=O)n2nnc3ccccc32)cc1C	none
CCOc1cc(S(=O)(=O)n2c(C)nc3ccccc32)ccc1F	CYP2C19 inh 99, CYP2C9 inhib 86
COc1ccccc1C(=O)OCC(=O)Nc1ccc(OC(F)F)cc1	CYP2C19 inh 53.2
COc1ccc(NC(=O)N(CCc2ccccc2)Cc2cc3c(C)cc(C)cc3[nH]c2=O)cc1	none
Cc1nnc(NC(=O)Cc2cccs2)s1	none
CCOC(=O)c1[nH]c2ccccc2c1CCCN1C(=O)c2ccccc2C1=O	CYP2C19 inh 78.7, CYP2C9 inhib 85.9
COc1ccc(Cc2nnc(-c3ccc(F)cc3)o2)cc1OC	none
COc1ccc(OC)c(C2C(C(=O)Nc3nc4ccccc4s3)=C(C)NC3=C2C(=O)CCC3)c1 (stereo not drawn)	CYP2C19 inh 64, CYP2C9 inhib 74
COc1cc2c(cc1OC)C(c1cccs1)N(C(=O)C(C)C)CC2 (stereo not drawn)	CYP2C19 inh 63
CCCn1c(SCC(=O)Nc2nnc(C)s2)nnc1-c1ccoc1C	CYP2C9 inhib 66
S=C(Nc1cccc2ccccc12)NN1CCOCC1	CYP2C19 inh 75.2, CYP2C9 inhib 80.7
O=C(Oc1ccc2ccccc2c1)c1ccccc1	none
O=C(NCc1ccco1)c1ccc(CS(=O)(=O)c2cccc(C(F)(F)F)c2)o1	none
CCCCCCNc1nc(NCc2ccco2)nc(OCC)n1	CYP2C19 inh 70.6, CYP2C9 inhib 78.8
O=C(Nc1ccc(Cl)cc1)c1ccncc1	CYP2C19 inh 90
O=C(NCc1cccc(Cl)c1)c1cccc(C(F)(F)F)c1	CYP2C19 inh 62.3
CC1CCN(CCNC(=O)C2CCCN(S(=O)(=O)c3cccc4nonc34)C2)CC1 (stereo not drawn)	none
CCOC(=O)C1=C(C)NC(SCC(N)=O)=C(C#N)C1c1ccncc1 (stereo not drawn)	CYP2C19 inh 82, CYP2C9 inhib 75
c1ccc(-c2noc(CN3CCN(c4ccccc4)CC3)n2)cc1	CYP2C19 inh 71
COc1ccc(CCCC(=O)NC2CCCCC2)cc1	none
CCOC(=O)c1c(-c2cccs2)csc1NC(=O)c1ccncc1	none
Cc1cccc(NC(=O)C2c3ccccc3C(=O)N3CCc4ccccc4C23)n1 (stereo not drawn)	none
O=C(NCCc1c[nH]c2ccccc12)C1CCC(Cn2c(=S)[nH]c3ccccc3c2=O)CC1 (stereo not drawn)	CYP2C19 inh 100, CYP2C9 inhib 98
O=C(Nc1cnn(C23CC4CC(CC(C4)C2)C3)c1)c1cnn2cccnc12	none
Cc1cccc(NC(=O)CCc2c(C)nc3ncnn3c2C)n1	none
COc1ccc(S(=O)(=O)N(CC(=O)NCCCN(C)C)c2ccc(C)cc2)cc1OC	none
O=C(NCc1ccccc1)N1CCN(c2ccccc2F)CC1	CYP2C19 inh 62
COc1cccc(C2CC(=O)Nc3c2c(=O)n(C)c(=O)n3C)c1OC (stereo not drawn)	none
Cn1c(C(C#N)C2=C(Cl)C(=O)N(c3ccccc3)C2=O)nc2ccccc21 (stereo not drawn)	CYP2C19 inh 78.4, CYP2C9 inhib 91.5
COc1ccc(OC)c(C(c2nnnn2C2CCCC2)N2CCN(c3ccc(F)cc3)CC2)c1 (stereo not drawn)	CYP2C19 inh 81.1, CYP2C9 inhib 63.3
CC1CCCC(NC(=O)COC(=O)CCC2CCCC2)C1C (stereo not drawn)	CYP2C9 inhib 63.5
Cc1ccc(SCc2cc(=O)[nH]c(N3CCN(C)CC3)n2)cc1	none
Cc1ccc(C)c(NC(=O)CSc2nnc(-c3ccncc3)n2N)c1	CYP2C19 inh 60.0, CYP2C9 inhib 91.7
COC(=O)c1cccc(NC(=O)NC2CCCN2S(=O)(=O)c2ccc(Cl)cc2)c1 (stereo not drawn)	CYP2C9 inhib 54
